PubChem BioAssay (NCATS)
Values joined by “and” are separate entries in the source; they are usually repeats but may differ in a detail not shown here. Equal values may be shown once. Results filed as inconclusive are left out. More than one record can exist for a structure, and the calls need not agree. Active and inactive are the calls of the source. Unless noted, calls come from the whole dose curve; as a rule, active = well fitted curve in the direction sought with a large enough effect; inconclusive = small, poorly fitted or top-dose-only effect, or another doubt; inactive = no such curve, though single readings can be large; an effect the other way counts as inactive or inconclusive.

Key:
[1] = qHTS profiling of the MIPE4 collection as inhibitors of Plasmodium falciparum (DD2) proliferation (Rep 2) (AID 743346; call rule not given here); details: P. falciparum Dd2 in erythrocytes, SYBR Green DNA, 72 h; at 28.5 µM unless noted
Outline: (§1)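 Parasite DNA was quantified by SYBR Green I fluorescence (ex 485, em 535 nm) after overnight lysis in saponin/Triton buffer at room temperature. Cultures at 0.3% parasitemia and 2.5% hematocrit were first exposed to compound for 72 h at 37 C; signals were normalised to artemisinin (0.29 uM) and vehicle wells.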

[2] = qHTS profiling of the MIPE4 collection as inhibitors of Plasmodium falciparum (HB3) proliferation (AID 743347; call rule not given here;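 note: plate controls were DMSO vehicle wells for no effect and artemisinin wells for full effect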); details: P. falciparum HB3 in erythrocytes, SYBR Green DNA, 72 h; at 28.5 µM unless noted
Outline: as §1

[3] = High-throughput drug toxicity screening in the BPDCN cell line Gen2.2 (AID 1224824; call rule not given here;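 note: cells exposed to compounds for 48 h before reading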); details: Gen2.2 BPDCN cells; at 45.8 µM (top of the series) unless noted
Outline: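 Gen2.2 cells (500/well) in phenol red-free RPMI with 10% FBS were exposed to compounds for 48 h at 37 °C, 5% CO2. Viability was read by CellTiter-Glo luminescence and normalized to DMSO (100%) and 9.2 uM bortezomib (0%).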

[4] = High-throughput drug toxicity screening in the BPDCN cell line Cal-1 (AID 1224825; call rule not given here); details: Cal-1 BPDCN cell viability, qHTS; at 45.8 µM (top of the series) unless noted
Outline: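 Viability of the BPDCN line Cal-1 is measured as ATP-based luminescence (CellTiter-Glo) following 48 h incubation with compounds. Percent activity uses DMSO-treated wells as 100% and 9.2 uM bortezomib as 0%.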

[5] = qHTS assay for measurement of the activity of small molecule inhibitors on Zika virus induced Caspase-3 activity in human iPSC derived neural progenitor cells (hNPCs) (AID 1224857); note: nearly all actives have a fitted effect of over 65% in size; note: potency is the fitted concentration of half-maximal effect
Outline: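 Cells were plated at 350 per well and grown 16 to 20 hours. Compound pretreatment lasted one hour, after which ZIKV (2 FFU/cell) was added for 6 hours. Percent inhibition was normalized between uninfected and infected controls.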

[6] = qHTS assay for measurement of the activity of small molecule inhibitors on Zika virus induced Caspase-3 activity in human astrocytoma cells (AID 1224859);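 note: plate controls were ZIKV-infected untreated cells for no effect and uninfected cells for full effect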
Outline: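 Percent inhibition of virus-induced caspase-3/7 signal is calculated against uninfected and ZIKV-infected control cells. Cells are SNB-19, infected at 2 FFU/cell for 6 h after 1 h compound exposure.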

[7] = qHTS Screen of the MIPE 4.0 Collection Against Ewings Sarcoma (RDES) (AID 1259252); note: nearly all actives have a fitted effect of over 35% in size; note: potency is the fitted concentration of half-maximal effect
Outline: (§2)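 Compound titrations go onto adherent log-phase cells 4 h after seeding, incubate 48 h at 37C, then CellTiter-Glo luminescence reports viability relative to DMSO and cell-free controls.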

[8] = qHTS assay to identify small molecule inhibitors of chordoma cells - UCH-1 (AID 1259355); note: nearly all actives have a fitted effect of over 55% in size; note: potency is the fitted concentration of half-maximal effect
Outline: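 A 48hr growth-inhibition format: each drug tested at 15 concentrations together with added auranofin, camptothecin, doxorubicin, rubitecan and topotecan, with cell viability quantified as CellTiter-Glo luminescence.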

[9] = qHTS assay to identify small molecule inhibitors of chordoma cells - UCH-2 (AID 1259356); note: potency is the fitted concentration of half-maximal effect
[10] = P-glycoprotein substrates identified in KB-8-5-11 adenocarcinoma cell line, qHTS therapeutic library screen (AID 1346987); note: nearly all actives have a fitted effect of over 65% in size; note: potency is the fitted concentration of half-maximal effect
Outline: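 In this qHTS, P-gp-rich KB-8-5-11 cells received library compounds across a concentration range. Viability was quantified by luminescence after 72 h at 37 degree C.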

[11] = qHTS Screen of the MIPE 4.0 Collection Against Ewings Sarcoma (TC71) (AID 1259253); note: nearly all actives have a fitted effect of over 40% in size; note: potency is the fitted concentration of half-maximal effect
Outline: as §2

[12] = qHTS Screen of the MIPE 4.0 Collection Against Ewings Sarcoma (EW8) (AID 1259255); note: nearly all actives have a fitted effect of over 35% in size; note: potency is the fitted concentration of half-maximal effect;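 for viability: 100% = DMSO-treated cells and 0% = medium-only wells without cells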
Outline: as §2

[13] = qHTS Screen of the MIPE 4.0 Collection Against Ewings Sarcoma (TC32) (AID 1259256); note: nearly all actives have a fitted effect of over 45% in size; note: potency is the fitted concentration of half-maximal effect
Outline: as §2

[14] = Natriuretic polypeptide receptor (hNpr1) antagonism - Pilot counterscreen GloSensor control cell line (AID 1347045; calls by dose curve; note: potency is the fitted concentration of half-maximal effect)
Outline: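 HEK293 cGMP-sensor cells; 2% GloSensor reagent 2 h RT; LOPAC compounds in 1:5 titrations 30-50 min; 50 uM SNP 20 min; luminescence pre-read and post-read.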

[15] = Identifying Small Molecule Inhibitors of Pancreatic Cancer Stem Cells (A2780, Spheroid) (AID 1259357); details: Potency: A2780 spheroid viability;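 note: spheroids pre-formed over 14 days in stem cell medium on hydrogel; compound exposure lasted 48 h before the ATP luminescence read; 100% = DMSO treated cells and 0% = wells without cells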
Outline: (§3)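 Viability is scored by CellTiter-Glo luminescence 48 h after dosing, expressed as percent activity against vehicle and no-cell references. Spheroid formats rely on cells cultured 14 days in stem cell media beforehand.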

[16] = Identifying Small Molecule Inhibitors of Pancreatic Cancer Stem Cells (SN12C, Adherent) (AID 1259358);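 note: cell survival measured after 48 h of compound exposure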; note: potency is the fitted concentration of half-maximal effect
Outline: as §3

[17] = Identifying Small Molecule Inhibitors of Pancreatic Cancer Stem Cells (A278, Adherent) (AID 1259361); note: nearly all actives have a fitted effect of over 35% in size;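 for viability (% of control): 100% = DMSO-treated cells and 0% = cell-free media-only wells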
Outline: as §3

[18] = Identifying Small Molecule Inhibitors of Pancreatic Cancer Stem Cells (Panc1, Adherent) (AID 1259362); details: Potency: viability; note: potency is the fitted concentration of half-maximal effect
Outline: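 Adherent (2D) versus sphere (3D) formats; spheres generated 14 d in SCM beforehand. Compound transferred by pin tool after 4 h, 48 h incubation, CellTiter-Glo endpoint.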

| SMILES | parasite growth, % of control (lower = inhibition) [1] | growth, % of control [2] | cell viability, % of control (lower = more cytotoxic) [3] | viability (% of control) [4] | Potency [5] | Potency [6] | Potency [7] | Potency [8] | Potency [9] | Potency [10] | Potency [11] | Potency [12] | Potency [13] | Potency [14] | Potency [15] | Potency [16] | IC50 (viability decrease) [17] | Potency [18] |
| --- | --- | --- | --- | --- | --- | --- | --- | --- | --- | --- | --- | --- | --- | --- | --- | --- | --- | --- |
| CC(=O)NC[C@H]1CN(c2ccc(N3CCOCC3)c(F)c2)C(=O)O1 | 51.6% | 94.8% | 81.5% | 105% | inactive | inactive | inactive | inactive | inactive | inactive | – | – | – | – | – | – | – | – |
| CN(C)c1ccc2nc3ccc(=[N+](C)C)cc-3sc2c1 | 6.81% and 13.3% | 43.4% and 10.1% | 10.9% | 8.34% | inactive | inactive | – | 7.94 µM (active) | 14.6 µM (active) | 3.32 µM (active) and 6.51 µM (active) | 3.72 µM (active) | 4.69 µM (active) | 9.35 µM (active) | – | – | – | – | – |
| CC(C)c1nc(CN(C)C(=O)N[C@H](C(=O)N[C@@H](Cc2ccccc2)C[C@H](O)[C@H](Cc2ccccc2)NC(=O)OCc2cncs2)C(C)C)cs1 | 41.9% | 15.5% | 28.1% | 94.9% | inactive | inactive | inactive | – | – | inactive | – | 16.6 µM (active) | 14.8 µM (active) | – | – | – | – | – |
| COC(=O)N[C@H](C(=O)N[C@@H](Cc1ccccc1)[C@@H](O)CN(Cc1ccc(-c2ccccn2)cc1)NC(=O)[C@@H](NC(=O)OC)C(C)(C)C)C(C)(C)C | 34.6% | 9.81% | 159% | 107% | inactive | inactive | inactive | – | – | inactive | – | inactive | inactive | – | – | – | – | – |
| N=C(N)c1ccc2cc(OC(=O)c3ccc(N=C(N)N)cc3)ccc2c1 | 14% | 12.8% | 175% | 102% | inactive | inactive | inactive | inactive | inactive | inactive | – | inactive | inactive | – | – | – | – | – |
| Cc1nc2n(c(=O)c1CCN1CCC(c3noc4cc(F)ccc34)CC1)CCCC2 | – | – | 80.6% | 103% | inactive | inactive | – | inactive | inactive | inactive and 8.2 µM (active) | inactive | inactive | inactive | – | – | – | – | – |
| CC(=O)O[C@H]1C(=O)[C@@]2(C)C([C@H](OC(=O)c3ccccc3)[C@]3(O)C[C@H](OC(=O)[C@H](O)[C@@H](NC(=O)c4ccccc4)c4ccccc4)C(C)=C1C3(C)C)[C@]1(OC(C)=O)CO[C@@H]1C[C@@H]2O (stereo partly drawn) | 11.8% | 4.22% | 17% | 12.8% | inactive | inactive | inactive | – | – | 209 nM (active) and 1.01 µM (active) | – | inactive | – | inactive | – | – | – | – |
| COc1ccc2cc([C@H](C)C(=O)O)ccc2c1 | 91% | 102% | 127% | 135% | inactive | inactive | – | inactive | inactive | inactive | inactive | inactive | inactive | inactive | – | – | – | – |
| CCCOc1ccc2nc(NC(=O)OC)[nH]c2c1 | 126% | 99.5% | 86.8% | 14.2% | inactive | inactive | – | – | inactive | – | 0.0093 µM (active) | 0.0066 µM (active) | inactive | – | – | – | – | – |
| COC(=O)C1=C(C)NC(C)=C(C(=O)OCCCN2CCC(c3ccccc3)(c3ccccc3)CC2)C1c1cccc([N+](=O)[O-])c1 (stereo not drawn) | 86.6% | 102% | 109% | 123% | inactive | inactive | – | 31.6 µM (active) | – | inactive and 10.3 µM (active) | 20.9 µM (active) | 18.7 µM (active) | 29.6 µM (active) | – | – | – | – | – |
| CS(=O)(=O)OCCCCOS(C)(=O)=O | 79.3% | 106% | 84.6% | 62.5% | inactive | inactive | inactive | inactive | inactive | inactive | – | inactive | – | – | – | – | – | – |
| CCCCC(CC)COC(=O)C(C#N)=C(c1ccccc1)c1ccccc1 (stereo not drawn) | 11.9% | 7.29% | 157% | 112% | inactive | inactive | – | inactive | inactive | – | inactive | inactive | inactive | – | – | – | – | – |
| Cc1cccc(-c2[nH]ncc2-c2ccc3ncccc3n2)n1 | 81.1% | 52.8% | 759% | 106% | inactive | inactive | – | – | – | – | inactive | inactive | inactive | – | inactive | inactive | inactive | – |
| CNC[C@H](O)c1ccc(O)c(O)c1 | 51.2% [at 57.5 µM] | 78% [at 57.5 µM] | 50.3% [at 92.2 µM] | 79.5% [at 92.2 µM] | inactive | inactive | 42.9 µM (active) | – | inactive | – | – | – | – | inactive | – | – | – | – |
| S=c1nc[nH]c2nc[nH]c12 | 6.58% | 55.2% | 203% | 89.6% | inactive | inactive | – | – | inactive | 2.59 µM (active) and 2.64 µM (active) | 1.87 µM (active) | 2.64 µM (active) | 3.32 µM (active) | – | – | 38.2 µM (active) | 1.71 µM (active) | 5.4 µM (active) |
| CCC(C)(Oc1ccc(C2(c3ccc(OC(C)(CC)C(=O)O)cc3)CCCCC2)cc1)C(=O)O (stereo not drawn) | 73.7% | 107% | 148% | 136% | inactive | inactive | – | inactive | inactive | inactive | inactive | inactive | inactive | – | – | – | – | – |
| CCN(CC)C(=S)SSC(=S)N(CC)CC | 53.4% | 64.3% | 6.77% | 3.25% | 10 µM (active) | inactive | – | inactive | inactive | 41.8 nM (active) and inactive | 0.0132 µM (active) | 0.0187 µM (active) | inactive | 3.29 µM (active) | – | – | – | – |
| NC(=NCc1ccccc1)NC(=O)c1nc(Cl)c(N)nc1N | 83.5% | 98.4% | 130% | 133% | inactive | inactive | 16.6 µM (active) | – | – | – | – | – | – | inactive | – | – | – | – |
